Our source for the Potency, outcome and max activation values is PubChem BioAssay (Tox21).

Values without a mark were called inactive. Records with an inconclusive call do not appear. Activity calls are given as the source filed them. Unless noted, calls follow the shape of the dose curve; as a rule, active = well fitted curve in the direction sought with a large enough effect in the repeat runs; inconclusive = weak or mixed curves; inactive = no such curve, though single readings can be large; an effect the other way counts as inactive or inconclusive.

Assay [1] is described as follows: qHTS assay to identify small molecule agonists of the estrogen receptor alpha (ER-alpha) signaling pathway in the presence of an antagonist - cell viability counter screen (AID 1259386).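 Also: series mostly up to about 92 µM; cells exposed to compounds for 22 h at 37 °C before the viability read; nearly all actives have a fitted effect of over 30% in size.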 The method, boiled down: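 The test measures whether compounds kill ER-alpha reporter cells (VM7Luc4E2) under antagonist co-treatment (ICI-182,780, 10.0nM). Fluorescence from CellTiter-Fluor is read after a 22hr exposure.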
For orientation: In qHTS, concentration-response curves come from the screen itself.

The target of assay [2] is Progesterone receptor (Homo sapiens) (UniProt P06401). In words: qHTS assay to identify small molecule agonists of the progesterone receptor (PR) signaling pathway (AID 1346784; calls by dose curve; also: nearly all actives have a fitted effect of over 30% in size). The method, boiled down: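 Agonist qHTS: compounds pinned onto 3,000 PR-UAS-bla HEK 293T cells per well in charcoal-stripped serum medium, 16hr at 37C, then beta-lactamase activity measured by LiveBLAzer FRET fluorescence after 2 hours at room temperature.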

Assay [3] shares this target. Briefly: qHTS assay to identify small molecule antagonists of the progesterone receptor (PR) signaling pathway (AID 1346795; active = well fitted inhibition curve with a large enough effect in the signal ratio in the repeat runs, not every such curve was filed as active; the % refers to the signal ratio; also: potency is read from the fitted curve at half-maximal effect). In a few lines: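 Antagonist mode with agonist R5020 at 1 nM final and 16 hr incubation at 37C. Reporter was beta-lactamase driven by UAS in HEK293T (PR-UAS-bla), 2% charcoal-stripped serum; signal from LiveBLAzer FRET substrate, 2 hr at room temperature.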

Assay [4] is described as follows: qHTS assay to identify small molecule agonists of the progesterone receptor (PR) signaling pathway - cell viability counter screen (AID 1346799; calls by dose curve; also: nearly all actives have a fitted effect of over 45% in size). The method, boiled down: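 Cytotoxicity measured by CellTiter-Glo luminescence (30 min, RT) in the same wells as the PR beta-lactamase agonist read. Those HEK293T cells had 16 h compound treatment at 37 C in 2% charcoal-stripped FBS medium.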

Assay [5] is described as follows: qHTS assay to identify small molecule antagonists of the TGF-beta/Smad signaling pathway - cell viability counter screen (AID 1346824). Also: nearly all actives have a fitted effect of over 50% in size. The method, boiled down: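 SBE-bla HEK 293T cells, incubated overnight, then compound plus 0.25 ng/mL TGF-beta1 (stock added) for 5 hr at 37 C. Viability was read in the same wells by CellTiter-Glo luminescence after 30 min at room temperature.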

A short description of assay [6]: qHTS assay to identify small molecule agonists of the TGF-beta/Smad signaling pathway - cell viability counter screen (AID 1346829). Also: top concentration of the series differs between compounds; nearly all actives have a fitted effect of over 45% in size. The method, boiled down:
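Here the cytotoxicity of library compounds is measured in SBE-bla HEK 293T cells treated for 5 hr, using CellTiter-Glo added to wells already read for the beta-lactamase reporter.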

Assay [7] in a line: qHTS assay to identify small molecule agonists of the TGF-beta/Smad signaling pathway (AID 1346859; active = well fitted activation curve with a large enough effect in the signal ratio in the repeat runs, not every such curve was filed as active; the % refers to the signal ratio; also: series mostly up to about 77 µM). The method, boiled down:
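Fluorescence (ex 405 nm; em 460 and 530 nm) was read 2 h after LiveBLAzer FRET substrate at RT. The preceding compound treatment of overnight-plated SBE-bla HEK293T cells lasted 5 h at 37 C.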

For assay [8], the target named is Thyrotropin-releasing hormone receptor (Homo sapiens) (UniProt P34981). Briefly: qHTS assay to identify small molecule antagonists of the thyrotropin-releasing hormone receptor (TRHR) signaling pathway (AID 1346877; active = well fitted inhibition curve with a large enough effect in the repeat runs, not every such curve was filed as active; also: series mostly up to about 51 µM). In a few lines: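 Overnight-plated (18 h, 37 °C) HEK293 cells expressing TRHR were dye-loaded 2 h, treated with compound, then stimulated with TRH at 1 nM final. Fluorescence intensity was captured every second for 3 min.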

Assay [9] has the same target. Briefly: qHTS assay to identify small molecule agonists of the thyrotropin-releasing hormone receptor (TRHR) signaling pathway (AID 1346891; calls by dose curve; also: potency is read from the fitted curve at half-maximal effect; as to activation: series mostly up to about 58 µM). In a few lines: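 Agonist-mode intracellular calcium readout: kinetic fluorescence over 3 min at 1 s intervals after compound addition to TRHR-HEK293 cells (18 h seeded, 2 h dye-loaded at 37 C). Fifteen concentrations, triplicates.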

Assay [10] is described as follows: Human pregnane X receptor (PXR) small molecule agonists, qHTS cell viability counter screen (AID 1346977). Also: nearly all actives have a fitted effect of over 50% in size. In a few lines: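 Same-well viability read: CellTiter-Fluor added after 23 hr compound exposure, fluorescence measured 1 hr later. Cells were PXR-Luc HepG2 seeded at 2,000/well in 5% charcoal-stripped FBS medium, rested 5 hr before dosing at 37 C.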
A short description of assay [11]: Caspase-3/7 induction in HepG2 cells by small molecules, qHTS assay (AID 1346978). Also: nearly all actives have a fitted effect of over 15% in size. The method, boiled down: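 Wild-type HepG2 cells, 2,000/well, settled 5 hr at 37 C and 5% CO2, then compound-treated for 17 hr; caspase-3/7 activity read by luminescent Caspase-Glo 3/7 after 30 min at room temperature.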
Assay [12] in a line: Caspase-3/7 induction in CHO-K1 cells by small molecules, qHTS cell viability counter screen (AID 1346979). Also: nearly all actives have a fitted effect of over 35% in size. In a few lines:
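Cytotoxicity counter screen: CellTiter-Fluor added to compound-treated wild-type CHO-K1 cells at 16 h (37C, 5% CO2), fluorescence measured 1 h later; same wells as caspase-3/7 measurement.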

Assay [13] can be described thus: Caspase-3/7 induction in CHO-K1 cells by small molecules, qHTS assay (AID 1346980). Also: nearly all actives have a fitted effect of over 15% in size. The method, boiled down: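 Wild-type CHO-K1 cells exposed to compounds for 17hr at 37 C, 5% CO2. Caspase-3/7 activity then measured by Caspase-Glo 3/7 luminescence after 30min at room temperature.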
Assay [14] addresses Nuclear receptor subfamily 1 group I member 2 (Homo sapiens) (UniProt O75469). In words: Human pregnane X receptor (PXR) small molecule agonists, qHTS assay (AID 1346982). Also: nearly all actives have a fitted effect of over 35% in size. In a few lines: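 Stable HepG2 line reporting PXR-mediated CYP3A4 expression via luciferase. Treatment: 24 hr with compounds in DMSO at 37 C. Detection: ONE-Glo luminescence.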
In assay [15] the target is Cytochrome P450 2D6 (Homo sapiens) (UniProt P10635). Briefly: Cytochrome P450 Family 2 Subfamily D Member 6 (CYP2D6) small molecule antagonists: luciferase reporter qHTS assay (AID 1671196). Also: nearly all actives have a fitted effect of over 50% in size. Also: potency is read from the fitted curve at half-maximal effect. In a few lines:
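Chemicals tested for interference with CYP2D6 activity; proluciferin substrate, NADPH regeneration, 1 h at room temperature, luminescent detection.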

Assay [16] can be described thus: Caspase-3/7 induction in HepG2 cells by small molecules, qHTS cell viability counter screen (AID 1346981). Also: series mostly up to about 92 µM; nearly all actives have a fitted effect of over 30% in size. The method, boiled down:
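Treatment of HepG2 cells with DMSO-delivered compounds ran 16 hr at 37 C following a 5-hr pre-incubation of 2,000 cells/well. CellTiter-Fluor fluorescence, read after 1 hr, served as the viability measure in a qHTS format.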

Assay [17] is described as follows: qHTS assay to identify small molecule antagonists of the progesterone receptor (PR) signaling pathway - cell viability counter screen (AID 1346798). Also: series mostly up to about 92 µM; nearly all actives have a fitted effect of over 50% in size. The method, boiled down: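 Cytotoxicity read as CellTiter-Glo luminescence (30 min, room temperature) in the same wells as the beta-lactamase readout. HEK293T PR-UAS-bla cells in charcoal-stripped 2% FBS received compound and R5020, then 16 h at 37C, 5% CO2.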

For assay [18], the target named is Nuclear receptor subfamily 1 group I member 2 (Rattus norvegicus) (UniProt Q9R1A7). Briefly: Rat pregnane X receptor (rPXR) activation by small molecules, qHTS assay (AID 1346983). Also: nearly all actives have a fitted effect of over 20% in size. The settings on record: rPXR luciferase reporter cells, One-Glo luminescence, 24 h; max activation: stronger effect = higher value. The method, boiled down: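 Cell-based rPXR activation assay: rPXR cells, 2,000 per well, rested 5hr at 37 C, then exposed to compounds in DMSO for 24 hr at 37 C. Luciferase activity read by One-Glo luminescence after 30 min at room temperature.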

Assay [19] addresses Nuclear receptor subfamily 1 group I member 2 (Homo sapiens) (UniProt O75469). Briefly: CYP3A4 induction through human pregnane X receptor (PXR) by small molecules, qHTS assay (AID 1346984). Also: nearly all actives have a fitted effect of over 40% in size. The method, boiled down: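 After 24 h at 37C with compound, DPX-2 cells (HepG2, co-transfected PXR response element and CYP3A4 promoter-luciferase) got 3uM final P450-Glo Luciferin-IPA for 3 h; One-Glo luminescence followed.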

Assay [20] has the same target. In words: Human pregnane X receptor (PXR) activation by small molecules, qHTS assay (AID 1346985). Also: nearly all actives have a fitted effect of over 40% in size. In a few lines:
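DPX-2 cells (HepG2 co-transfected with a PXR response element and a CYP3A4-promoter luciferase construct) were seeded at 2,000 per well, rested 5 hr at 37C, then exposed to DMSO-dissolved compounds for 24 hr. Activation was read as luciferase luminescence.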
% is scaled to controls: 0 for no effect and ±100 for the full control effect.

Thyrotropin-releasing hormone receptor (Homo sapiens), sequence (P34981 whole entry, looked up): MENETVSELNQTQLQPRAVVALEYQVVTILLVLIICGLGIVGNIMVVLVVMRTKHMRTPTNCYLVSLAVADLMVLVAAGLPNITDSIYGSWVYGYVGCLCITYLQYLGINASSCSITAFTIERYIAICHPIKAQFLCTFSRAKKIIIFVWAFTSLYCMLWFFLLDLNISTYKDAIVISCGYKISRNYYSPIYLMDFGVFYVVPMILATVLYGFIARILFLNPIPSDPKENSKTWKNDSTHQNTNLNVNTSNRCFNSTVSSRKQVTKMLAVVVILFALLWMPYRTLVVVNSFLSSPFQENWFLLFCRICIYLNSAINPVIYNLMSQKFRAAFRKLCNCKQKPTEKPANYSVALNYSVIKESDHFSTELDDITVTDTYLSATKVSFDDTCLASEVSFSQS
Nuclear receptor subfamily 1 group I member 2 (Homo sapiens), sequence (O75469 whole entry, looked up): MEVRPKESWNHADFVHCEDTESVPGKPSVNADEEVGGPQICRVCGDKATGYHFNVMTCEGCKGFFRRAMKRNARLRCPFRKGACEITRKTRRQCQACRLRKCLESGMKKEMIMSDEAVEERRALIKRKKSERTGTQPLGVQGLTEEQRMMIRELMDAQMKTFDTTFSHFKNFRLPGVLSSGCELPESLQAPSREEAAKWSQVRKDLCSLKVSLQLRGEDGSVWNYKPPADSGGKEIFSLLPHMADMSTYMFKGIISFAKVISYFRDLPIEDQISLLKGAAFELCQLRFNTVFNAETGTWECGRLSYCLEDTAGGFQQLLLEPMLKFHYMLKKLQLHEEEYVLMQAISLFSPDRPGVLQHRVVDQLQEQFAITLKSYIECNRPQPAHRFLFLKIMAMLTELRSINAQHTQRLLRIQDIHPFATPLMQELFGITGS
Progesterone receptor (Homo sapiens), sequence (P06401 whole entry, looked up): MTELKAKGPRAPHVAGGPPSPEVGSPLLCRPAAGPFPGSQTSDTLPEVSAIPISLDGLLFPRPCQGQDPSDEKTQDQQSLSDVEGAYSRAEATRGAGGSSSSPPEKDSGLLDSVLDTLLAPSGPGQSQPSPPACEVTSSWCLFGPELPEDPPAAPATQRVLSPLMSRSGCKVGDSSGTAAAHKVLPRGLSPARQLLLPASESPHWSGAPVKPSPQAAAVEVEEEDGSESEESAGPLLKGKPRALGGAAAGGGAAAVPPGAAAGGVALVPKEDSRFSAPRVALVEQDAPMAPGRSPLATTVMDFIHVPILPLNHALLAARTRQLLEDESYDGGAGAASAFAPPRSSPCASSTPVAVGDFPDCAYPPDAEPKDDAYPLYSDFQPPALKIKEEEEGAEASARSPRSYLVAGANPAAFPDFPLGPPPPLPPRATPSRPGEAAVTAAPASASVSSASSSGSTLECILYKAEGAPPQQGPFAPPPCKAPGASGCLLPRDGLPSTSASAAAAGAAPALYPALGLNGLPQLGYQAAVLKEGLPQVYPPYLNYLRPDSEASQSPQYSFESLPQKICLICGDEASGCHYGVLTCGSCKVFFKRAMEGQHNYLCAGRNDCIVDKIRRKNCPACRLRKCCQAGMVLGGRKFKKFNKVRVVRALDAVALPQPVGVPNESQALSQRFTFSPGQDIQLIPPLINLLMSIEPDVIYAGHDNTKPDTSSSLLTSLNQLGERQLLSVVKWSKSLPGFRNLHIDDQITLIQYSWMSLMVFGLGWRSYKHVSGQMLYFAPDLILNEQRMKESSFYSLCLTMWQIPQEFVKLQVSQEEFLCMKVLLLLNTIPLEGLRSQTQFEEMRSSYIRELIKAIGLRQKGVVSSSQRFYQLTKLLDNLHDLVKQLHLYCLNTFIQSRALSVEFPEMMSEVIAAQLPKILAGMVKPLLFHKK
Nuclear receptor subfamily 1 group I member 2 (Rattus norvegicus), sequence (Q9R1A7 whole entry, looked up): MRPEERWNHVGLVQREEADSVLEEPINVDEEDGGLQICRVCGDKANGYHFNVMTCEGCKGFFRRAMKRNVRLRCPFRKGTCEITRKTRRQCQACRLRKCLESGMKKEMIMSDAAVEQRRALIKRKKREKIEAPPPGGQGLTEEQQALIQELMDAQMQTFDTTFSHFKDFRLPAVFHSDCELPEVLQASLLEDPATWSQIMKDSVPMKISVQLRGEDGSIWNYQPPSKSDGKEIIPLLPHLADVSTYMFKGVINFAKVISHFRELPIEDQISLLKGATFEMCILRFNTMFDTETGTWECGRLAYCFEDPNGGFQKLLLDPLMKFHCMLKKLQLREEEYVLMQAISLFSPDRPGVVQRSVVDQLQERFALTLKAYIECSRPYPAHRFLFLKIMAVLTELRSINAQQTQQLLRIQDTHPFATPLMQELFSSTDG
Cytochrome P450 2D6 (Homo sapiens), sequence (P10635 whole entry, looked up): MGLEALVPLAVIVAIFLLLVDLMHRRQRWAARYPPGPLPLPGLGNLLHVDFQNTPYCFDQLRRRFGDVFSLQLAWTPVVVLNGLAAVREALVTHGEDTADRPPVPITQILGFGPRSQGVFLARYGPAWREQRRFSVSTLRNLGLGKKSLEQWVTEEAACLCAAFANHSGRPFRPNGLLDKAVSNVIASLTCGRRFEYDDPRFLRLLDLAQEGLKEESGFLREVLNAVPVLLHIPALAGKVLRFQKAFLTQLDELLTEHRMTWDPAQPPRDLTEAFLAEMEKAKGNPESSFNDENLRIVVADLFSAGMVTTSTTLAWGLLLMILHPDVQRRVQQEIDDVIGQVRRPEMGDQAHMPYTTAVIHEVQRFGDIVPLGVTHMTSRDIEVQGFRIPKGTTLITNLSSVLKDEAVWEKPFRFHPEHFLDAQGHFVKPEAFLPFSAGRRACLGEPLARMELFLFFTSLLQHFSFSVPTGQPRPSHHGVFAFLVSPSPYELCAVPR

Take `CC(=O)OC/C=C/c1ccccc1`: the Potency entry in [1], in assay [3], in assay [4], in [5], in assay [6] and in [9] was “inactive” each time. In addition, the Potency entry in assay [10], in [12], in assay [13], in [14] and in [15] was “inactive” each time. In addition, the outcome in assay [2], in [7], in assay [8] and in assay [11] was inactive.
As for `CN(C)CC/C=C1\c2ccccc2COc2ccccc21`, the Potency entry in assay [1], in assay [3], in assay [5], in assay [6], in assay [9] and in [12] was “inactive” throughout. In addition, the Potency result in [13] and in [16] was “inactive” throughout. Further, the compound was called inactive in assay [2], in assay [7], in assay [8] and in assay [11].
For `CC(=O)NCCCS(=O)(=O)O`, the Potency entry in assay [1], in assay [17], in [4], in [5], in [6] and in assay [10] was “inactive” in each case. Further, the Potency result in assay [12], in assay [13], in [16], in [14], in [19] and in assay [20] was “inactive” in each case. Also, the Potency result in assay [15] is “inactive”. Besides, the compound was classed as inactive in [2], in assay [7], in assay [8] and in [11]. Further, the Potency in [9] was 11.9 µM (active). Moreover, in [18], the max activation was -4.66%.
As for `CCCc1ccccc1`, the Potency result in assay [1], in [17], in [4], in [5], in assay [9] and in assay [10] was “inactive” in each case. The Potency result in assay [12], in assay [13], in assay [16], in [14] and in assay [15] was “inactive” each time. The result in [2], in assay [7], in assay [8] and in assay [11] was inactive.
Turning to `OC(CCN1CCCCC1)(c1ccccc1)C1CCCCC1` (configuration not stated), the Potency entry in assay [1], in assay [17], in assay [4], in assay [5], in assay [6] and in [12] was “inactive” each time. Moreover, the Potency entry in [13], in assay [16], in assay [19] and in [20] was “inactive” in each case. Also, the result in assay [2] and in assay [11] was inactive. Further, the max activation in [18] was -2.68%. Further, the Potency in assay [15] was 0.977 µM (active).
Take `CC1(C)CCC(C)(C)c2cc(NC(=O)c3ccc(C(=O)O)cc3)ccc21`: the Potency entry in [1], in assay [5], in assay [10], in [13], in [14] and in assay [19] was “inactive” throughout. The Potency result in assay [20] and in assay [15] was “inactive” throughout. For the same compound, the outcome in assay [2], in [7] and in [11] was inactive. Besides, the Potency in [3] is 16.8 µM (active). The max activation in [18] is -8.01%.
Turning to `C=CC(C)(CCC=C(C)C)OC(=O)c1ccccc1` (configuration not stated), the Potency result in [1], in [17], in [4], in assay [5], in assay [6] and in assay [9] was “inactive” throughout. Moreover, the Potency result in assay [10], in assay [12], in assay [13] and in assay [15] was “inactive” each time. For the same compound, the result in [2], in [7], in assay [8] and in [11] was inactive.
